# Results published in PubChem BioAssay (NCI).
# About 83,000 compounds went through this panel and 20% of them were active in at least one assay; those are over-represented in the sample as a whole.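 Interpretation: 100, growth as untreated; towards 0, rising growth inhibition; 0, no net growth; 0 to -100, cell death. Compounds scoring below 10 were considered active.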 Values without a mark were called inactive. Active and inactive are the calls of the source.
# Tests used:
# Test in all cases: NCI-60 one-dose screen, 48 h (100 = growth as untreated, 0 = no growth, -100 = all killed)
# Conditions in all cases: 10 µM unless noted
# [1] = tested on: HCT-15 colon
# [2] = tested on: HT29 colon
# [3] = tested on: SNB-75 CNS
# [4] = tested on: SNB-19 CNS
# [5] = tested on: U251 CNS
# [6] = tested on: PC-3 prostate
# [7] = tested on: SK-MEL-5 melanoma
# [8] = tested on: UACC-62 melanoma
# [9] = tested on: LOX IMVI melanoma
# [10] = tested on: SK-MEL-28 melanoma
Structure (SMILES),growth [1],growth [2],growth [3],growth [4],growth [5],growth [6],growth [7] [%],growth [8],growth [9],growth [10]
O=C(CCN1CCCC1)Nc1ccc2c(NCc3ccc(F)cc3)c3ccccc3nc2c1,14.3%,0.774% (active),-11% (active),4.86% (active),-39.3% (active),-17% (active),30.5,1.75% (active),-74% (active),30.5%
CCCCCCCCCCCC(=O)C(CCCCCCCCCC)C(=O)Nc1ccccc1 (stereo not given),115%,94.7%,101%,101%,99.4%,92.6%,97.9,91.5%,93.5%,108%
COc1cc2nnn3c4ncccc4c(N=O)c3c2cc1OC,83.4%,57.5%,79.8%,102%,45.1%,74.8%,113,86.3%,58.9%,81.4%
Cc1nc2sc(C(=O)Nc3ccccc3)c(N)c2cc1C(=O)c1ccc(C(F)(F)F)cc1,103%,103%,17.4%,96.3%,102%,102%,98.1,95.3%,96.9%,99.7%
CCCCCCc1nc2nc(Cl)c(Cl)nc2[nH]1,57.2%,77.3%,53.2%,65.6%,49%,47.9%,16.2,38.4%,53.7%,65.1%
Cc1nccc2c3ccc(OCc4cn(-c5ccc(Cl)cc5)nn4)cc3n(CCCc3ccccc3)c12,45.7%,11.1%,-45.1% (active),63%,25.3%,16.3%,68.3,-62% (active),0.291% (active),-34.3% (active)
CN1CCCC1=Nc1ccccc1,111%,98.1%,80%,107%,94.7%,96.9%,104,91.4%,96.6%,96.6%
O=C1Nc2c(ccc(Cl)c2Cl)/C1=C/c1ccc([N+](=O)[O-])cc1,89.4%,99.2%,95.9%,81.3%,92.3%,95.3%,99.6,102%,89.5%,111%
COc1cc2nc(-c3ccc(C(F)(F)F)cc3)cc(OCCN3CCC(O)CC3)c2cc1OC,53.8%,47%,58.1%,89%,69.2%,71.8%,68,84.5%,-20.6% (active),80.7%
CCc1c(Nc2ccc(C)cc2)nc(N)[nH]c1=O,103%,100%,87%,98.9%,101%,95.4%,102,87.2%,105%,101%
NC(=O)c1ccc[n+](CC(=O)N2CCN(c3cc4c(cc3F)c(=O)c(C(=O)O)cn4C3CC3)CC2)c1,81.8%,99.3%,88.2%,92.6%,88.4%,88.9%,93.7,59.2%,43%,75.8%
COc1cc(/C=N/NC(=O)c2ccccc2Nc2cccc(C(F)(F)F)c2)ccc1O,86.1%,113%,107%,84.2%,87.8%,80.9%,58.8,78.7%,76.3%,104%
Cc1ccc2nc3c(cc2c1)CSc1nnc(-c2ccc[nH]c2=S)n1N3,105%,108%,91.4%,90.7%,112%,95.6%,96.4,87%,96.6%,103%
COc1ccccc1N1CCN(C(=O)c2ccc3nc(NC(=O)c4ccc(NCCc5ccccc5)c([N+](=O)[O-])c4)sc3c2)CC1,81.5%,83.4%,91.4%,95.2%,86.4%,77.9%,84.4,71.8%,81.6%,91.5%
COc1cc(C2NC(c3cc(OC)c(OC)c(OC)c3)C(C#N)(C#N)C2(C#N)C#N)cc(OC)c1OC (stereo not given),97.9%,105%,80.7%,98.5%,106%,99.3%,89.5,98.2%,98.2%,96.5%
COc1ccc(-c2c(-c3ccccc3)noc2N)cc1OC,100%,101%,101%,109%,98%,98.8%,97.3,95%,105%,112%
c1ccc2c(-c3c4ccsc4cc4[nH]c5ccccc5c34)c[nH]c2c1,24.7%,8.87% (active),20.3%,48.5%,38.7%,36.1%,31.9,44.8%,26.9%,48.9%
O=C(N/N=C/c1ccc(F)cc1)c1ccccc1Nc1cccc(C(F)(F)F)c1,85.6%,118%,99.5%,90.2%,100%,96.2%,109,101%,86.6%,91.2%
COc1ccc(-c2nn(Cc3ccccc3)c3c2-c2oncc2CC3)cc1OC,93.4%,108%,105%,104%,93.1%,86.6%,102,86.8%,86.2%,105%
COc1ccc(C(=O)/C=C/c2cn(Cc3ccc(Cl)cc3)c3ccccc23)cc1,39.7%,22.8%,76.9%,82.4%,59.6%,61.3%,89.1,31.3%,49.2%,80.6%
N#CC1=C(N)Oc2c(ccc3ccccc23)C1c1ccc([N+](=O)[O-])cc1 (stereo not given),41.5%,90.3%,44.8%,87.8%,89.8%,65.4%,86,65.6%,59.1%,89.3%
C/C(=C(/c1ccccc1)c1ccc(OCC(O)CNCCN2CCOCC2)cc1)c1ccccc1 (stereo not given),4.47% (active),3.2% (active),65.8%,91.2%,32.6%,65.4%,29,62.8%,18.7%,-86.2% (active)
CCCCCCCCCCCCCCCC(=O)OC[C@@]1(O)C[C@@]23CC[C@@H]4C(C)(C)[C@H](O)CC[C@@]4(C)[C@@H]2CC[C@H]1C3,107%,104%,99.6%,96.7%,107%,100%,102,100%,103%,110%
CNC(=O)c1c(NC(=O)c2ccc(C(C)C)cc2)sc2c(CN(C)C)c(O)ccc12,14.2%,87.1%,98.1%,103%,81.7%,79.4%,96,99.9%,57.3%,94.5%
COc1ccc(-c2nc(N/N=C/c3ccco3)nc(N3CCOCC3)c2C#N)cc1,88.3%,91%,15.6%,88.9%,91.8%,59.5%,80.4,75.6%,88.3%,80.8%
CC(=O)[C@@H]1CC[C@]2(C(=O)n3ccnc3)CC[C@]3(C)[C@H](CC[C@@H]4[C@@]5(C)Cc6c([nH]c7ccccc67)C(C)(C)[C@@H]5CC[C@]43C)[C@@H]12,87.7%,81.2%,101%,88.4%,87.7%,63.7%,94.3,94.1%,87.2%,96%
Cc1ccc(-c2c(Br)c(OC(=O)CO[C@@H]3C[C@H](C)CC[C@H]3C(C)C)c(-c3ccc(C)cc3C)c(Br)c2OC(=O)CO[C@H]2C[C@@H](C)CC[C@@H]2C(C)C)c(C)c1,99.6%,103%,85.6%,101%,99.1%,92.8%,55.3,102%,94.4%,108%
